Pf growth 96h – inhibits malaria parasite growth, 96 h | P. falciparum luciferase reporter growth, 96 h | Potency, µM (series often up to 28.7 µM), actives largely listed as inhibitors | 320,000 tested, 6.9% active
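Plates of compound plus infected erythrocytes (2% hematocrit, 0.05% parasitemia final) incubate 96 hours, 37 C, 5% CO2. Detection reagent added; reduced luminescence from the parasites' luciferase reporter flags inhibition.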
Cycloheximide cs – counter-screen hit for Shiga toxin inhibitors, cycloheximide; AID 2314; max response, %; cell reporter, cycloheximide protein synthesis inhibition counterscreen; 300,000 tested, 12% active; in the data active means max response mostly above about 13%, no sharp cut-off; inactive means mostly below about 14%; further: read at 38.3 µM for the half of the compounds with a filed dose
Shiga inhibitor – Shiga toxin inhibition. Vero cells, Shiga toxin protein synthesis inhibition reporter. inhibition, % at 38.7 µM. 290,000 tested, 9.2% active; in the data active means inhibition mostly above about 28%, no sharp cut-off; inactive means mostly below about 43%
Pf growth 48h – P. falciparum growth inhibition at 48 hours (one generation) | P. falciparum luciferase growth in erythrocytes, 48 h | Potency, µM (titrated, usually from 28.7 µM), most hits filed as inhibitors | 310,000 tested, 5.9% active | AID 504832
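Luciferase-expressing P. falciparum in infected erythrocytes (2% hematocrit, 0.1% parasitemia final) in RPMI 1640/0.5% Albumax were exposed to compound for 48 hours at 37 C, 5% CO2; growth read as luminescence.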
Each line names hits and unclear results; the compound was inactive in the other large screens. Rows were chosen to be rich in hits. Some 21% of all compounds tested hit in one or more screens of this group. Unless noted, the call rests on the fitted dose curve; in most records, active means well fitted inhibition curve with a large enough effect; inconclusive means small, poorly fitted or top-dose-only effect, or another doubt; inactive means no such curve, though single readings can be large or run the other way.

O=S(=O)(c1cccs1)N1CCN(c2ccnc3cc(Cl)ccc23)CC1	Pf growth 96h 6.57µM, Pf growth 48h 9.28µM
CCNC(=O)N1C(=O)C2(OCCO2)c2ccccc21	none (no result: Pf growth 96h)
N#C/C(=C(/O)CN1CCCCC1)c1nc(-c2ccc(Cl)cc2)cs1	Cycloheximide cs 18.3, Shiga inhibitor 50.1
CC(C)COc1ccc(C(=O)Nc2ncn[nH]2)cc1	none
Cc1cc(C(=O)Nc2ccc(OCc3ccccc3)cc2)c(C)o1	Cycloheximide cs 24, Shiga inhibitor 81
c1coc(-c2nnc(SCc3nc4ccccc4[nH]3)o2)c1	none (no result: Pf growth 96h)
CC(C)N=C(N)/N=C(\N)Nc1ccc(Cl)cc1	Pf growth 96h 0.36µM, Pf growth 48h 2.9µM (no result: Cycloheximide cs, Shiga inhibitor)
O=C(Nc1nncs1)C12CC3CC(CC(Cl)(C3)C1)C2	none
O=C1c2ccccc2C(=O)N1CCCOc1ccccc1	Cycloheximide cs 39, Shiga inhibitor 90 (no result: Pf growth 96h)
CCOc1ccc(NC(=O)c2cccc(OC(=S)N3CCOCC3)c2)cc1	Cycloheximide cs 11, Pf growth 48h inconclusive
COc1ccccc1N1CCN(C(=O)CCSCc2ccccc2F)CC1	Pf growth 96h inconclusive, Shiga inhibitor 48.8
COc1nc(-c2ccccc2)ncc1S(=O)(=O)c1ccccc1	Pf growth 96h inconclusive, Pf growth 48h inconclusive
O=C(/C=C/c1ccc(F)cc1)NCc1cccs1	Cycloheximide cs 26, Shiga inhibitor 94
CCCn1cnnc1CNC(=O)C1CCC(=O)N(CCc2ccc(OC)cc2)C1 (stereo not drawn)	none
Nc1nonc1C(=O)NCCNS(=O)(=O)c1ccc(Br)cc1	none
Cc1cccc(C)c1NC(=O)CNC(=O)c1cccnc1	none
Cc1ccc(-c2nnc(COC(=O)c3ccco3)o2)cc1	Pf growth 96h inconclusive, Cycloheximide cs 38, Shiga inhibitor 60
CCCCCNc1nc2sc3c(c2c(=O)n1-c1cccc(Cl)c1)CCN(C)C3	Pf growth 96h 0.17µM, Pf growth 48h 1.5µM
Cc1ccc(N2Cc3ccccc3C2=S)cc1	Pf growth 96h inconclusive, Cycloheximide cs 37, Shiga inhibitor 82
Cc1ccc(C)c(OCc2cc(C(=O)N(C)Cc3nccn3C)no2)c1	none
COc1ccccc1N(CC(=O)NCCSCc1ccccc1)S(=O)(=O)c1ccc(C)cc1	Pf growth 96h 2.62µM, Pf growth 48h inconclusive
O=C1CCCC(=O)N1c1ccc(NCCOCCO)c([N+](=O)[O-])c1	none
COc1ccc(NC(=O)CCNS(=O)(=O)c2cccc3nonc23)cc1	none
COc1cc(/C=C(\C#N)C(=O)Nc2cccnc2)ccc1OC(C)C	none
O=C1NC(c2ccccc2)=CC(c2ccccc2O)N1 (stereo not drawn)	none (no result: Cycloheximide cs, Shiga inhibitor)
O=C1NC(c2ccccc2Br)=N/C1=C\c1ccco1	Cycloheximide cs 48, Shiga inhibitor 125, Pf growth 48h inconclusive
CC(C)(C)NC(=O)CCN(/N=C/c1ccccc1)C1=NS(=O)(=O)c2ccccc21	Pf growth 96h inconclusive, Pf growth 48h inconclusive
C=CCn1c(O)c(C=Nc2ccc(CN3CCCCC3)cc2)c(=O)[nH]c1=S	none
COc1ccccc1N1CCN(C(=O)Cc2c(C(=O)O)[nH]c3ccc(Cl)cc23)CC1	Pf growth 48h 10.4µM
COc1ccccc1Nc1nc(N)nc(CN2CCCCC2)n1	none
O=C(NC1CCCC1)c1cc2cc(Br)ccc2o1	Cycloheximide cs 51, Shiga inhibitor 92
COC(=O)c1ccccc1SC(CC(=O)c1ccccc1)c1ccc(F)cc1 (stereo not drawn)	Pf growth 96h inconclusive, Cycloheximide cs 56, Shiga inhibitor 107, Pf growth 48h inconclusive
O=[N+]([O-])c1ccc(N2CCCCC2)c2ncccc12	none
CCOC(=O)[C@H]1[C@H]2COc3ccc(OC)cc3[C@@H]2N2C(=O)[C@H](C)NC(=O)[C@@]12C	Pf growth 96h inconclusive (no result: Cycloheximide cs, Shiga inhibitor)
Cc1cc(C(=O)C(C)OC(=O)c2ccc(NC(=O)CC#N)cc2)c(C)n1-c1ccc(OC(F)F)cc1 (stereo not drawn)	Pf growth 96h inconclusive, Pf growth 48h 5.86µM (no result: Cycloheximide cs, Shiga inhibitor)
COc1ccc(NC(=O)NC2(C(=O)N3CCOCC3)CCCCC2)cc1	Cycloheximide cs 22
CCOC(=O)c1c(C)n(-c2ccccc2)c2ccc(O)cc12	Pf growth 96h 5.86µM, Pf growth 48h inconclusive
COc1ccc(OC)c(NC(=O)COC(=O)c2n[nH]c3ccccc23)c1	Pf growth 48h inconclusive (no result: Cycloheximide cs, Shiga inhibitor)
CCCCC1=CC2=C(c3ccco3)C(=O)C(C)(OC(=O)c3ccc(OC)cc3)C(=O)C2=CN1CCCOC(C)C (stereo not drawn)	Pf growth 48h inconclusive
CSc1nc(C(=O)N2CCCC(C(=O)c3ccc(Cl)cc3)C2)cs1 (stereo not drawn)	Pf growth 96h inconclusive
CCOC(=O)c1c(C)oc2ccc(O)c(CN(C)C)c12	none
CCCN(CCC)S(=O)(=O)c1ccc(NC(=O)C2CCCO2)cc1 (stereo not drawn)	Pf growth 96h 9.3µM, Pf growth 48h inconclusive
COc1ccc(-c2nc(-c3ccncc3)no2)cc1OC	Pf growth 96h inconclusive, Cycloheximide cs 47.7, Shiga inhibitor 79.3 (no result: Pf growth 48h)
CCOc1ccc(C2C=C(c3ccc(C)cc3)Nc3nnnn32)cc1 (stereo not drawn)	Pf growth 96h 13µM, Pf growth 48h 8.3µM
Cc1noc(C)c1CCC(=O)N1CCCC(CCC(=O)NCc2ccccc2F)C1 (stereo not drawn)	none
CCN(CCC(=O)O)c1ccccc1	none (no result: Pf growth 96h)
COc1cc(/C=N/N2CCCCC2)cc(OC)c1O	none
Cc1oc(-c2ccccc2Cl)nc1CS(=O)(=O)CC(=O)NCCN1CCOCC1	none
O=C1NC(c2cccs2)Nc2ccccc21 (stereo not drawn)	Pf growth 96h inconclusive, Cycloheximide cs 20.7, Shiga inhibitor 37.9 (no result: Pf growth 48h)
COc1ccc(NC(=S)NC2CC3CCC2C3)c(OC)c1 (stereo not drawn)	Pf growth 96h inconclusive, Pf growth 48h inconclusive
O=C(NCCC(=O)N1CCN(c2ccc(F)cc2)CC1)c1ccco1	none (no result: Cycloheximide cs, Shiga inhibitor)
C/C(CC(C)C)=N\NC(=O)Nc1ccccc1	Pf growth 96h inconclusive, Cycloheximide cs 41.8, Shiga inhibitor 42.4
Cc1ccc(S(=O)(=O)N2CCOC2CNC(=O)C(=O)NCCCN2CCOCC2)cc1 (stereo not drawn)	none
Cc1ccc(CNC(=O)c2cn(C)c3ccc(S(=O)(=O)N4CCOCC4)cc3c2=O)cc1	Pf growth 96h inconclusive, Pf growth 48h inconclusive
CCOc1c(OC(C)=O)ccc(/C=C/c2ccc3cccc(OC(C)=O)c3n2)c1[N+](=O)[O-]	Pf growth 96h 8.28µM, Cycloheximide cs 43.4, Shiga inhibitor active, Pf growth 48h 6.57µM
Cc1ccc(-c2nnc(Sc3nc4ccccc4o3)c3ccccc23)cc1	Pf growth 48h 11.7µM
O=C(Cc1cccc(NC(=O)C2CCN(C(=O)C3CCCCC3)CC2)c1)Nc1cccc(C(=O)N2CCCC2)c1	Pf growth 96h 10.4µM, Pf growth 48h 13.1µM (no result: Cycloheximide cs, Shiga inhibitor)
O=C(Cc1cn(Cc2cccc(Cl)c2)c2ccccc12)N1CCCCCC1	Pf growth 96h inconclusive
Cc1ccc2oc(C(=O)Nc3ccc(S(=O)(=O)Nc4ncccn4)cc3)c(C)c2c1	Pf growth 96h inconclusive
CN(Cc1nc(-c2cnccn2)no1)CC(O)c1ccccc1 (stereo not drawn)	Pf growth 96h inconclusive
COc1ccccc1C(=O)Nc1ccc2nc(SCC(=O)N(C)C)sc2c1	Pf growth 96h 12µM, Pf growth 48h inconclusive
COC(=O)c1ccc(N2CCCCC2)c(N)c1	Cycloheximide cs 57, Shiga inhibitor 100
Cc1cc(Nc2ccccc2C(=O)O)n(-c2ccc([N+](=O)[O-])cc2)n1	none
CCOC(=O)[C@H]1[C@H]2COc3ccc(OC)cc3[C@@H]2N2C(=O)c3cc(OC)ccc3NC(=O)[C@@]12C	Pf growth 96h inconclusive, Pf growth 48h 10µM (no result: Cycloheximide cs, Shiga inhibitor)
CC(C)N1CCc2c(sc(NC(=O)c3ccc(S(=O)(=O)N4CCOCC4)cc3)c2C#N)C1	Pf growth 96h inconclusive
COc1cccc(CNC(=O)CCC2CCCN(C(=O)c3ccc(OC)o3)C2)c1 (stereo not drawn)	Cycloheximide cs 22.3, Shiga inhibitor 59.9

Compound activity: PubChem, National Center for Advancing Translational Sciences (NCATS)
